The nature of test [1]: AP1 Signaling Pathway (AID 357).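 Also: ME-180 reporter cells stimulated with EGF at its EC50 level; % is scaled to controls: 0 for no effect and ±100 for the full control effect.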 Put shortly:
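In this screen, ME-180 cells in Opti-MEM with 0.5% dialyzed FBS received EC50 EGF and compound titrations for 5 h. AP-1 reporter beta-lactamase was detected via CCF4 ratio, giving AC50 for positive and negative modulators.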

Test [2] addresses Cytochrome P450 1A2 (Homo sapiens) (UniProt P05177). The experiment in a line: p450-cyp1a2 (AID 410; calls by dose curve; also: potency is read from the fitted curve at half-maximal effect;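 as to activity change, negative = inhibition: -100% = full effect of reference inhibitor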). Put shortly:
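Luminescent readout of luciferin formed from Luciferin-ME by human CYP1A2; data normalized against complete inhibition by 57 uM furafylline. Enzyme 20nM, substrate 100uM at Km, 100mM KPO4 buffer, 60 min reaction at room temperature.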

Test [3] concerns the target Glucocorticoid receptor (Homo sapiens) (UniProt P04150). The experiment in a line: GR-GFP Redistribution (AID 450;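 active = compounds whose dose series gives a full or clear partial fitted curve of increased nuclear translocation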; also: potency is read from the fitted curve at half-maximal effect). Conditions: U2OS GR-GFP nuclear translocation, laser cytometry, 2 h.
Test [4] shares this target. The experiment in a line: GR-EFC Redistribution (AID 451; calls by dose curve; also: potency is read from the fitted curve at half-maximal effect). The conditions noted are these: CHO-K1 GR-EFC translocation, beta-gal luminescence, 2 h. Put shortly: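 Translocation of GR-ED fusion to nuclear EA restores b-gal, read by luminescence after 1 h room-temperature detection. Engineered CHO-K1 biosensor cells, 1,000/well, exposed 2 h at 37 C to titrations up to 46 uM final.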

For test [5], the target named is Mitogen-activated protein kinase 10 (Mus musculus) (UniProt Q61831). The experiment in a line: JNK3 AlphaScreen Assay (AID 530).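 Also: kinase came from lysate of stimulated human HepG2 cells.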 Also: potency is read from the fitted curve at half-maximal effect.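 As to activity change, negative = inhibition: signal reports phosphorylation of biotinylated GST-cJun 1-79 at Ser73 with 10 µM ATP; % is scaled to controls: 0 for no effect and ±100 for the full control effect.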 Put shortly: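 Compound titrations were preincubated 15 minutes at room temperature with substrate, antibody and pre-activated JNK3-containing HepG2 lysate. Reactions were started with 10 uM ATP and stopped with EDTA-containing bead buffer for AlphaScreen detection.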
On the technique in general: Bead proximity is the source of the signal in Alpha formats.

Test [6] has as its target 3',5'-cyclic-AMP phosphodiesterase 4B (Homo sapiens) (UniProt Q07343). The experiment in a line: qHTS Assay for Inhibitors of PDE-IV (AID 607; active = well fitted activation curve with a large enough effect in the main read-out, with a control signal flat, not every such curve was filed as active; also: % of control where 0% means no effect). Put shortly:
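Cell-based read-out of cAMP via a modified cyclic nucleotide-gated channel and membrane potential dye (535/590 nm) in HEK293 cells expressing PDE4 endogenously. Compounds tested up to 22.9 uM final; 100 uM RO 20-1724 reference.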
In general terms: qHTS replaces the single test concentration by a dilution series.

The nature of test [7]: Stat Signaling Pathway (AID 446).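 Also: ME-180 cervical cancer cells given 40 pM IL-6 alongside compound; SIE-controlled beta-lactamase reporter measured as 460/530 nm FRET emission ratio; % is scaled to controls: 0 for no effect and ±100 for the full control effect.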 Put shortly:
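Reporter line: ME-180 cervical carcinoma, SIE-beta-lactamase. Treatment: compound with 40 pM IL-6, 5 hrs, 37 C, in low-serum OPTI-MEM with 10 mM HEPES pH 7.3. Detection: 460/530 nm fluorescence.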

Test [8] can be described thus: Cell Viability - BJ (AID 421; calls by dose curve;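 also: potency is read from the fitted curve at half-maximal effect; cells exposed to compound for 40 hours at 37 °C before readout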). Conditions: BJ fibroblast viability, qHTS. Put shortly: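 Cytotoxicity as drop in intracellular ATP (CellTiter-Glo, 20 min RT) after 40 hr compound exposure of BJ fibroblasts at 37 °C. Titrations scaled between DMSO and 100 uM tamoxifen, Hill-fitted for AC50.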
Test [9] in a line: Cell Viability - Jurkat (AID 426;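 active = dose-dependent loss of cell ATP signal giving a full or clear fitted curve, ranked by lower potency value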; also: potency is read from the fitted curve at half-maximal effect). The conditions noted are these: qHTS. Put shortly:
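qHTS, 1536-well; Jurkat E6-1, 5000 cells/well, complete medium; cpd 40 hr, 37 °C; CellTiter-Glo 20 min RT; luminescence. AC50 by Hill fit.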

The nature of test [10]: Cell Viability - Hek293 (AID 427;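 active = compounds whose dose-response curve shows a full or clear partial loss of cell viability, called from curve shape rather than a numeric limit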;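 also: potency is read from the fitted curve at half-maximal effect; cells exposed to compound for 40 hours at 37 °C before reading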). The conditions noted are these: qHTS. Put shortly:
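Luminescent ATP content (CellTiter-Glo, 20 min at room temperature) was measured after a 40 hr, 37 °C compound exposure of HEK293 cells. AC50 values came from Hill-equation fits of qHTS concentration-response data normalized to DMSO and 100 uM tamoxifen.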

The nature of test [11]: Cell Viability - HepG2 (AID 433; calls by dose curve;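 also: potency is read from the fitted curve at half-maximal effect; potency for ATP loss meaning cytotoxicity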). Conditions: qHTS. Put shortly: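 HepG2 hepatocellular carcinoma cells (1500/well) were treated with compounds for 40 h at 37 °C in complete medium; intracellular ATP was read by CellTiter-Glo luminescence. Data were normalized to DMSO and 100 uM tamoxifen, and AC50 came from Hill fits.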
Test [12] can be described thus: Cell Viability - SK-N-SH (AID 435; calls by dose curve;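 also: potency is read from the fitted curve at half-maximal effect; compound exposure lasted 40 h at 37 °C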). The conditions noted are these: SK-N-SH neuroblastoma cell viability qHTS. Put shortly: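 SK-N-SH human neuroblastoma cells (1500/well) were exposed to compounds in complete medium for 40 h at 37 °C, and intracellular ATP was then measured by CellTiter-Glo luminescence. AC50 was taken from Hill fits, normalized to DMSO and 100 uM tamoxifen.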

A short description of test [13]: Cell Viability - N2a (AID 540; active = well fitted curve in the direction sought with a large enough effect; an effect the other way counts as inactive or inconclusive;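 also: plate controls were DMSO alone for no effect and tamoxifen control for full effect; nearly all actives have a fitted effect of over 45% in size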). The conditions noted are these: N2a mouse neuroblastoma cell viability; activity change, negative = cytotoxicity: at 92.2 µM (top of the series). Put shortly: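 Luminescent ATP signal (CellTiter-Glo, 20 min at room temperature) served as the viability read-out after N2a cells were treated with compounds for 40 hours at 37 °C. Concentration-response data were fitted to the Hill equation for AC50.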

Test [14] can be described thus: Cell Viability - NIH 3T3 (AID 541; active = well fitted curve in the direction sought with a large enough effect; an effect the other way counts as inactive or inconclusive;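 also: plate controls were DMSO alone for no effect and tamoxifen positive control for full effect; nearly all actives have a fitted effect of over 25% in size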). Put shortly:
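Luminescent ATP signal (CellTiter-Glo) served as the viability read-out after NIH 3T3 cells were exposed to compounds over a concentration range for 40 hr at 37 °C. Hill-equation modelling of concentration-response data gave AC50.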

Test [15] can be described thus: Cell Viability - HUV-EC-C (AID 542; active = well fitted curve in the direction sought with a large enough effect; an effect the other way counts as inactive or inconclusive; also: % is scaled to controls: 0 for no effect and ±100 for the full control effect; nearly all actives have a fitted effect of over 35% in size). Put shortly:
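qHTS cytotoxicity: HUV-EC-C, 1000 cells/well, 5 hr settle, compound 40 hr 37 °C, CellTiter-Glo, luminescence. AC50 via Hill equation.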

Test [16] in a line: Cell Viability - SH-SY5Y (AID 544; active = well fitted curve in the direction sought with a large enough effect; an effect the other way counts as inactive or inconclusive;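 also: 0% = DMSO alone and -100% = 100 µM tamoxifen; nearly all actives have a fitted effect of over 55% in size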). Put shortly: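 Luminescent ATP read-out (CellTiter-Glo) measures loss of viable SH-SY5Y neuroblastoma cells after 40 hr compound exposure at 37 °C. AC50 values derive from standard Hill modelling of qHTS concentration-response data.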
Test [17] is described as follows: Cell Viability - Renal Proximal Tubule (AID 545; active = well fitted curve in the direction sought with a large enough effect; an effect the other way counts as inactive or inconclusive;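 also: 0% = DMSO only and -100% = 100 µM tamoxifen; nearly all actives have a fitted effect of over 40% in size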). Put shortly: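 Primary rat renal proximal tubule cells (1000/well) were treated with compounds for 40 hr at 37 °C in complete medium. Intracellular ATP was measured by CellTiter-Glo luminescence, and AC50 values came from Hill-equation fits of concentration-response data.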
A short description of test [18]: Cell Viability - Mesenchymal (AID 546; active = well fitted curve in the direction sought with a large enough effect; an effect the other way counts as inactive or inconclusive;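 also: cells exposed to compound for 40 hours before reading; 0% = DMSO only and -100% = 100 µM tamoxifen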). Put shortly:
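AC50 values reflect the drop in intracellular ATP in a human kidney mesenchymal line derived from normal glomeruli. Treatment lasts 40 hr at 37 °C in complete medium, and the signal comes from CellTiter-Glo luminescence.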

The nature of test [19]: NFAT Signaling Pathway (AID 444).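 Also: carbachol stimulus at about its EC50 of 1 µM final; % is scaled to controls: 0 for no effect and ±100 for the full control effect.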 Conditions: Jurkat NFAT-bla M1, carbachol, beta-lactamase ratio, 5 h. Put shortly: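 Read-out: CCF4 FRET ratio (460 nm/530 nm) after 1 h RT dye loading, used for %activity and AC50 from titration series. Cells: Jurkat NFAT-β-lactamase/M1 line, treated with compound plus 1 uM carbachol for 5 h, 37 °C.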
Test [20] in a line: Cell Viability - H-4-II-E (AID 543; active = well fitted curve in the direction sought with a large enough effect; an effect the other way counts as inactive or inconclusive; also: % is scaled to controls: 0 for no effect and ±100 for the full control effect; nearly all actives have a fitted effect of over 35% in size). Put shortly:
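Luminescent ATP signal (CellTiter-Glo) served as the viability read-out, with cytotoxicity seen as a concentration-dependent ATP drop. Cells were treated for 40 hours in complete medium. AC50 values derive from Hill-equation modelling.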

Structures are written as SMILES. Where “and” joins values, the source holds several entries; their conditions need not be identical. Identical values can stand only once. Records with an inconclusive call do not appear. More than one record can exist for a structure, and the calls need not agree. Calls of active or inactive are those of the source. Unless noted, calls follow the shape of the dose curve; as a rule, active = well fitted curve in either direction with a large enough effect (not every such curve was filed as active); inconclusive = small, poorly fitted or top-dose-only effect, or another doubt; inactive = flat fitted curve, though single readings scatter.

Sequence of 3',5'-cyclic-AMP phosphodiesterase 4B (Homo sapiens) (Q07343 whole entry, looked up): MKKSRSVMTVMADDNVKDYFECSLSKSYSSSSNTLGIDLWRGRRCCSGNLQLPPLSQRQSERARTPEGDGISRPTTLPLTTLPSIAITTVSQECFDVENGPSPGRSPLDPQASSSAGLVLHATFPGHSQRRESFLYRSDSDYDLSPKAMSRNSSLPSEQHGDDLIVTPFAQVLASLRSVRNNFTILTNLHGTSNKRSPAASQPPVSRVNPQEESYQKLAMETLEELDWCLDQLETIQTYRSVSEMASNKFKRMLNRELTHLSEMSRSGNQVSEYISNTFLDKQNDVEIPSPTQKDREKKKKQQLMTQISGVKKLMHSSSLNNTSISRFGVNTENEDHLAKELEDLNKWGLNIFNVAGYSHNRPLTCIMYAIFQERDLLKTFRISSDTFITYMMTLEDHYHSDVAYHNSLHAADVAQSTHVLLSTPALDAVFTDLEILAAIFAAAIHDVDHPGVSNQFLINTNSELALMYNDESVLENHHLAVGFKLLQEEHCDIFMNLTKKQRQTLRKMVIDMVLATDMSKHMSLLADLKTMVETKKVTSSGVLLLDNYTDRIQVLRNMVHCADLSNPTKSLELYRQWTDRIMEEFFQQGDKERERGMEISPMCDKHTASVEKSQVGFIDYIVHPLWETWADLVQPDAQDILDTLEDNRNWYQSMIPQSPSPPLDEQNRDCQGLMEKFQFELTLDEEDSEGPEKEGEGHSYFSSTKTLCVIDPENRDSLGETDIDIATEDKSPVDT
Sequence of Cytochrome P450 1A2 (Homo sapiens) (P05177 whole entry, looked up): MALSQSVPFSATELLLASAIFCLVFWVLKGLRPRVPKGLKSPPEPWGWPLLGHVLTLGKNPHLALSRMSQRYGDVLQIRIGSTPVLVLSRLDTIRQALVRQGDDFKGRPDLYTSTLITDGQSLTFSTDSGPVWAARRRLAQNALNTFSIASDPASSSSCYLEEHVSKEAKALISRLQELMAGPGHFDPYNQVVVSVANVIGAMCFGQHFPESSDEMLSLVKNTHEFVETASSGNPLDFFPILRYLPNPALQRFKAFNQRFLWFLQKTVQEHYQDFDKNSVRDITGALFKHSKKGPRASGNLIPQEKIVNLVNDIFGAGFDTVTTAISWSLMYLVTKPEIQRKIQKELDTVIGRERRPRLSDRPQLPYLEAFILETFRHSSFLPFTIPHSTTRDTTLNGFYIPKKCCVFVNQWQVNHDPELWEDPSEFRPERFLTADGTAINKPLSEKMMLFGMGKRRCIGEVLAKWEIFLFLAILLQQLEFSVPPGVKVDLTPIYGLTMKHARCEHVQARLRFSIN
Sequence of Glucocorticoid receptor (Homo sapiens) (P04150 whole entry, looked up, the tested form may be a part): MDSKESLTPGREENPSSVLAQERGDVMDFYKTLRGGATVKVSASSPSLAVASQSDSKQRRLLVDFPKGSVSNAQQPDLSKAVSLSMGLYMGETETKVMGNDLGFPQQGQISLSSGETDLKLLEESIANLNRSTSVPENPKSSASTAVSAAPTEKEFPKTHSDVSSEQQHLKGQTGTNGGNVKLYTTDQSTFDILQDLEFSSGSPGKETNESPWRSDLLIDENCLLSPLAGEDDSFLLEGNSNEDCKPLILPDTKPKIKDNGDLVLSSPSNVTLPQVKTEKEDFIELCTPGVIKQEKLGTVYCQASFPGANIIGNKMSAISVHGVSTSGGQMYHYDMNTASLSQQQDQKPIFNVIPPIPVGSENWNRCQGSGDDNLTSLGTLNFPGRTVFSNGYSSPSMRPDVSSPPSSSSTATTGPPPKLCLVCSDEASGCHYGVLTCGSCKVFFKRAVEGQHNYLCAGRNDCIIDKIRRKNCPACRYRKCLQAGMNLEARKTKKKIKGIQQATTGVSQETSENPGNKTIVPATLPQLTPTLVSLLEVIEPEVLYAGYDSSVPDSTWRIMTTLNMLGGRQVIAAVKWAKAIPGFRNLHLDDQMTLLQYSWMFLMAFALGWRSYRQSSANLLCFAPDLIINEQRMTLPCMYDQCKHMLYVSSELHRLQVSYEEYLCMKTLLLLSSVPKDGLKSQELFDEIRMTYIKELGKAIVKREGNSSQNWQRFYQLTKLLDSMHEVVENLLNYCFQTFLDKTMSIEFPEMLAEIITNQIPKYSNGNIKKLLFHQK

For the compound `O=C(CCc1ccc(O)cc1)c1c(O)cc(O)cc1O`, the compound was classed as inactive in test [1] and in test [6]. Besides, the Potency in test [2] was 6.31 µM (active) and 2 µM (active); in [3] it was > 46 µM (inactive); in [4], > 46 µM (inactive). In test [5], the Potency result is “inactive”.
For the compound `Cc1cc(C2CCCCC2)n(O)c(=O)c1`, the compound was called inactive in [1], in [7] and in [6]. Moreover, the Potency in test [2] was 15.8 µM (active); in [3], > 20.6 µM (inactive); in test [4], > 20.6 µM (inactive). For the same compound, the Potency entry in test [5] is “inactive”.
In the case of `NS(=O)(=O)c1cc(C(=O)O)c(NCc2ccco2)cc1Cl`, the outcome in test [1], in [7] and in test [6] was inactive. The Potency in test [8], in test [9], in test [10], in test [11] and in test [12] was > 92 µM (inactive) in each case. In addition, the Potency result in test [5], in test [13], in [14], in test [15], in test [16] and in test [17] was “inactive” each time. For the same compound, the Potency entry in test [18] is “inactive”.
With `Cc1nc2n(c(=O)c1CCN1CCC(c3noc4cc(F)ccc34)CC1)CCCC2`, the result in [1], in test [7] and in test [6] was inactive. Further, the Potency result in test [2] and in test [5] was “inactive” each time.
On to `O=c1c(O)c(-c2ccc(O)cc2O)oc2cc(O)cc(O)c12`, for which the result in [1] and in test [6] was inactive. In addition, the Potency was 12.6 µM (active) in [2]; > 46 µM (inactive) and > 20.6 µM (inactive) in test [3]; > 46 µM (inactive) in test [4]. Besides, the Potency entry in test [5] is “inactive”.
For the compound `CCCCc1ccc2nc(NC(=O)OC)[nH]c2c1`, the outcome in test [1], in test [7] and in test [6] was inactive. Moreover, the Potency in [2] is 0.501 µM (active). Further, the Potency entry in [5] is “inactive”.
With `O=C1c2ccccc2-c2n[nH]c3cccc1c23`, the call in [1] and in [6] was inactive. For the same compound, the Potency is 126 nM (active) and 15.8 nM (active) in test [2]; 1 µM (active) in [5].
For `CC1(C)NC(=O)N(c2ccc([N+](=O)[O-])c(C(F)(F)F)c2)C1=O`, the compound was called inactive in test [1], in test [7] and in [6]. Also, the Potency in test [2] was 12.6 µM (active) and 3.16 µM (active) and 2.51 µM (active). Also, the Potency result in test [5] is “inactive”.
Regarding `NCCCCNCCCN`, the result in [1] and in test [6] was inactive. For the same compound, the Potency result in [2] was “inactive and 31.6 µM (active)”; in [3] it was > 46 µM (inactive); in test [4], > 46 µM (inactive). Besides, the activity change, negative = inhibition in test [19] (at 38 µM (top of the series)) was -4.2% (inactive). Also, in [5], the Potency entry is “inactive”.
Take `O=C(O)c1cc(=O)c2c(OCC(O)COc3cccc4oc(C(=O)O)cc(=O)c34)cccc2o1`: the outcome in test [1], in test [7] and in test [6] was inactive. Further, the Potency result in [2] and in test [5] was “inactive” each time. Besides, the activity change, negative = inhibition in test [19] (at 17.2 µM (top of the series)) is -1.1% (inactive) and -27.1% (inactive).
`Cc1ccc(C)c(OCCCC(C)(C)C(=O)O)c1`: the outcome in [1], in test [7] and in [6] was inactive. In addition, the Potency in test [2] is 12.6 µM (active); in [8], > 92 µM (inactive); in [9] it was > 92 µM (inactive); in [10], > 92 µM (inactive); in [11] it was > 92 µM (inactive); in [12] it was > 92 µM (inactive). The Potency result in test [5], in test [13], in [14], in test [15], in [20] and in [16] was “inactive” throughout. The Potency entry in test [17] and in test [18] was “inactive” in each case.
In the case of `CCCc1cc(=O)[nH]c(=S)[nH]1`, the compound was classed as inactive in [1], in test [7] and in test [6]. The Potency result in [2], in test [5], in test [13], in [14], in test [15] and in test [20] was “inactive” each time. For the same compound, the Potency result in test [17] and in [18] was “inactive” throughout. Also, the Potency in [8], in [9], in test [10], in test [11] and in [12] was > 92 µM (inactive) in each case.
As to `CCC1=C(C)CN(C(=O)NCCc2ccc(S(=O)(=O)NC(=O)NC3CCC(C)CC3)cc2)C1=O` (stereo not drawn), the result in [1], in test [7] and in test [6] was inactive. For the same compound, the Potency result in test [2] and in test [5] was “inactive” throughout. Further, the Potency in test [3] and in [4] was > 20.6 µM (inactive) each time.
For the compound `Cc1c(OCC(F)(F)F)ccnc1CS(=O)c1nc2ccccc2[nH]1` (stereo not drawn), the outcome in test [1], in test [7] and in test [6] was inactive. The Potency in test [2] was 31.6 µM (active) and 15.8 µM (active); in test [3], > 46 µM (inactive) and > 20.6 µM (inactive); in test [4] it was > 46 µM (inactive) and > 20.6 µM (inactive). In addition, in [5], the Potency entry was “inactive”.

For the origin of these results see PubChem BioAssay (NCATS).
